Results taken from PubChem BioAssay AID602162 (NMMLSC, 2011).
The campaign covered roughly 360,000 compounds. About 690 (0.19%) were called active. The sample holds actives, similar compounds and a random draw of the others, so the mix is not that of the screen. A number with no mark means an inactive call.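 The calls were made as follows: active = fluorescence ratio to DMSO below 75%, the collection mean minus 3 SD; inconclusive = too few cells collected in the well; inactive = the rest.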

Target: ATP-binding cassette sub-family B member 6 (Homo sapiens) (UniProt Q9NP58)
Assay: blockers of ABCB6-driven porphyrin uptake – K562-ABCB6 cells, flow cytometry, MLPCN library, primary screen (AID 602162);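 also: signal is porphyrin accumulated inside mitochondria; 100% equals median channel fluorescence of DMSO control wells; lower ratio means ABCB6 inhibition with less porphyrin fluorescence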
Details: K562-ABCB6 porphyrin accumulation, 1 h, at 10 µM, active compounds read low

Chain of ATP-binding cassette sub-family B member 6 (Homo sapiens) (Q9NP58 whole entry, looked up): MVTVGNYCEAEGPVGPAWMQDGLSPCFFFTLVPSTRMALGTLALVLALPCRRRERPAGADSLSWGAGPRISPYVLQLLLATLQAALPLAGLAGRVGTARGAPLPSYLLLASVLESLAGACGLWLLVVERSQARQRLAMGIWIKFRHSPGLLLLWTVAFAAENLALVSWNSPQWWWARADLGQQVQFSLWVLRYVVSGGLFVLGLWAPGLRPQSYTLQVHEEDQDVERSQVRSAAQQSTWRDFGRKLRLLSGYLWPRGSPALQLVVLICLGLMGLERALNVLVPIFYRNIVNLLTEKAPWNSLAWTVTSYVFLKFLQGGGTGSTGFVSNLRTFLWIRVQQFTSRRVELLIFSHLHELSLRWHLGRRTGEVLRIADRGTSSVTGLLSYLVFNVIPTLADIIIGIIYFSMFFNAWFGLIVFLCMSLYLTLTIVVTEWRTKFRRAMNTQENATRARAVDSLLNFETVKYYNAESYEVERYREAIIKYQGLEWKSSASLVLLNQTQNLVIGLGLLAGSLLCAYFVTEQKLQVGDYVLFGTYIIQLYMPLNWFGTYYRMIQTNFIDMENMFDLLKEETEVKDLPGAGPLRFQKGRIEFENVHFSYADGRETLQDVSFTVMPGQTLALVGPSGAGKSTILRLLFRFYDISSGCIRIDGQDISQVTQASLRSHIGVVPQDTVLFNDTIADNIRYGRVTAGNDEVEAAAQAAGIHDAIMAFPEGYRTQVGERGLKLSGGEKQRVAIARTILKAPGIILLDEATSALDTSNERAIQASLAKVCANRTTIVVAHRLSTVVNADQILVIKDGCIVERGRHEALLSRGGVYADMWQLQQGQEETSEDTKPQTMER

Compound | fluorescence ratio to DMSO
CC(=O)Nc1ccccc1C(=O)C(=O)Nc1ccc(F)cc1 | 104%
Cc1cnc(NC(=O)Cn2cnc3c2c(=O)n(C)c(=O)n3C)s1 | 101%
COC(=O)c1ccc2nc(C3CCCCC3)c(Cc3cccc(F)c3)n2c1 | 107%
Cc1ccccc1OCC(=O)Nc1nnc(S(=O)(=O)N2CCCC2)s1 | 56% (active)
CC1(C)Cc2c(C#N)c(SCc3nc4ccccc4[nH]3)nc(N3CCOCC3)c2CO1 | 74% (active)
CCOC(=O)Cc1csc(NC(=O)CN(C)S(=O)(=O)c2ccc3c(c2)CCC(=O)N3)n1 | 98%
Cc1ccc(CNC(=O)c2ccc(CS(=O)Cc3cccc(Cl)c3)o2)cc1 (stereo not drawn) | 102%
O=C(CSc1nnc(Nc2ccccc2F)s1)NC1CCCC1 | 101%
O=C(OCC(=O)N1CCCCC1)c1ccc(OC(F)(F)F)cc1 | 95%
CCOC(=O)CSc1nc(N2CCOCC2)c2c(c1C#N)CC(C(C)C)OC2 (stereo not drawn) | 97%
CC(C(=O)Nc1ccc(F)c(F)c1F)N1CCCCCC1 (stereo not drawn) | 74% (active)
Cc1cccc(CS(=O)(=O)c2ncc(Cl)c(C(=O)Nc3ccc(F)cc3)n2)c1 | 44% (active)
CCCn1c(O)c(CN2CCCC(C)C2)c(C)c(C#N)c1=O (stereo not drawn) | 96%
CCC(c1nnnn1-c1ccc2c(c1)OCCO2)N1CCN(c2ccc(C(F)(F)F)cn2)CC1 (stereo not drawn) | 99%
CCCCN(C(=O)CSCC(=O)Nc1ccc(OC)cc1)c1c(N)n(CCC)c(=O)[nH]c1=O | 99%
CCC(C)NC(=O)CN(C1CCCCC1)S(C)(=O)=O (stereo not drawn) | 98%
CCCn1c(N)c(C(=O)CSc2nnc(-c3cccnc3)n2-c2ccc(C)cc2C)c(=O)[nH]c1=O | 101%
CCCCC(O)C1=C[N+](=O)CC=C1 (stereo not drawn) | 92%
O=C(CS(=O)(=O)Cc1ccccc1)Nc1cccnc1 | 93%
Cc1ccc(Cl)cc1N1CCN(C(=O)c2cccc3c(=O)c(C)c(-c4ccccc4)oc23)CC1 | 73% (active)
CN(CC(=O)NC(=O)Nc1ccccc1F)Cc1ccccc1 | 97%
C=CCn1c(SCC(=O)NC(=O)Cc2ccccc2)nc2ccccc2c1=O | 99%
CCOc1ccc(CCNC(=O)CN2C(=O)NC3(CCc4ccccc43)C2=O)cc1OCC (stereo not drawn) | 103%
C=CCn1c(SCC(=O)NCc2ccccc2)nnc1-c1cc(Br)ccc1O | 53% (active)

Compound | fluorescence ratio to DMSO
CN(CC(=O)Nc1ccc(F)cc1)CC(=O)Nc1ccc(Cl)c(S(=O)(=O)N2CCOCC2)c1 | 100%
CCOC(=O)C1CSC(CC(=O)Nc2ccc(OCC)cc2)C(=O)N1 (stereo not drawn) | 95%
COc1ccc(CNC(=O)CN2C(=O)NC3(CCCc4sccc43)C2=O)cc1 (stereo not drawn) | 93%
CN(C(=O)c1ccccc1)c1nccnc1C#N | 98%
O=C(COc1nsnc1N1CCOCC1)Nc1ccccc1Cl | 95%
CC(CC(=O)Nc1ccccc1)n1ccnc1 (stereo not drawn) | 96%
CCOc1ccc2[nH]c3nc(SCC(=O)NC4CCCC4)nnc3c2c1 | 96%
CCOc1cc(/C=C2/N=C(c3ccc(C(C)(C)C)cc3)OC2=O)cc(Cl)c1OS(C)(=O)=O | 102%
COc1ccc(CCNc2nc(C)cc(C)n2)cc1OC | 95%
CC(C)(C)C(=O)c1cnc(Nc2ccccc2)s1 | 94%
CCN(CC(=O)Nc1ccc(NC(C)=O)cc1)C(=O)C1CC(=O)N(c2ccc3c(c2)OCCO3)C1 (stereo not drawn) | 91%
COc1ccc(CNC(=O)COC(=O)c2c(C)nn(-c3ccccc3)c2C)cc1OC | 98%
CCc1ccccc1OCC(=O)Nc1ccc(C)c(S(=O)(=O)N2CCCCCC2)c1 | 90%
O=C(CSc1nc2ncccc2[nH]1)Nc1ccc2c(c1)OCCO2 | 103%
Cc1ccc2[nH]c3c(=O)n(CC(=O)NCCc4ccc(Cl)cc4)ncc3c2c1 | 96%
COc1cc(NS(=O)(=O)c2ccc(NC(=O)c3ccc(S(=O)(=O)N4CCCCC4)cc3)cc2)ncn1 | 102%
COc1cc(CN2CCCC(C(=O)c3ccc(SC)cc3)C2)cc(Cl)c1O (stereo not drawn) | 96%
Cn1c(=O)c2cc(NC(=O)NCCc3cccs3)ccc2n1Cc1cccc(C(F)(F)F)c1 | 100%
COc1ccccc1C(=O)c1ccccc1C(=O)c1ccccc1 | 102%
COc1ccccc1C(=O)Nn1cnnc1 | 100%
C=CCn1c(CNS(=O)(=O)c2ccc(Br)cc2)nnc1SC | 96%
C=Cn1cc[n+](CC(=O)c2ccc(OC)c(OC)c2)c1 | 97%
COc1cc2[nH]c(=S)n(Cc3ccc(C)o3)c(=O)c2cc1OC | 100%
O=C(CN1C(=O)NC2(CCCC2)C1=O)Nc1ccc(F)c(F)c1F | 104%

Compound | fluorescence ratio to DMSO
CC12CCCCC1=CC(=O)CC2 (stereo not drawn) | 101%
CC(C)C(=O)NCC(c1cccs1)S(=O)(=O)c1ccc(F)cc1 (stereo not drawn) | 11% (active)
Cc1ccc(S(=O)(=O)N(CC(=O)N2CCc3ccccc3C2)c2cccc(Cl)c2)cc1 | 90%
COc1cc2c(cc1OC)C(c1cccc([N+](=O)[O-])c1)=NCC2 | 100%
CCOC(=O)N1CCN(C(=O)CN(C2CCCCC2)S(C)(=O)=O)CC1 | 73% (active)
Cc1ccn(-c2cccc(-n3ccc(C)n3)n2)n1 | 104%
CCn1c(SCC(=O)Nc2ccc3c(c2)OCCO3)nnc1C(C)C | 88%
O=C(Nn1cnc2ccccc2c1=O)c1ccc([N+](=O)[O-])cc1Cl | 98%
CCOc1ccc(NC(=O)CCC(=O)NNC(=O)NC2CCCCC2)cc1 | 98%
COC(=O)C(=Nc1ccccc1)/C(C(=O)C(=O)N(C)c1ccccc1)=C(\O)c1ccc(Cl)cc1 | 94%
Cc1cc(C(=O)CSc2nc(N)cc(=O)[nH]2)c(C)n1-c1cccc(F)c1 | 72% (active)
COc1ccc(/C=C(\NC(=O)c2ccc(OCC(C)C)cc2)C(=O)OCc2ccco2)cc1 | 100%
Fc1ccccc1OCCSc1nc2ccccc2o1 | 89%
OCCC1CN(Cc2cnc(-c3ccccc3)s2)CCN1CCc1ccccc1 (stereo not drawn) | 73% (active)
O=C(O)c1ccn(COc2ccc(Br)cc2)n1 | 95%
CCOc1ccc(S(=O)(=O)NCCC(=O)N2CCCCCCC2)cc1 | 98%
O=C(c1cccc(S(=O)(=O)N2CCCC2)c1)N(Cc1ccco1)C1CCS(=O)(=O)C1 (stereo not drawn) | 97%
CC(C)C(=O)N1CCN(c2nc(-c3ccccc3)c3c(c2C#N)CC(C)(C)OC3)CC1 | 111%
O=C1NC2(CCCCCC2)C(=O)N1CCS(=O)(=O)Oc1ccccc1 | 96%
CC1CCN(C(=O)CSc2nnc(-c3ccco3)n2N)CC1 | 95%
CC(=O)c1cccc(NC(=O)CN2C(=O)c3cccnc3Oc3ccc(Cl)cc32)c1 | 114%
CCC(=O)N1CCCC1(C)C(=O)Nc1ccc2c(c1)CCN2C(C)=O (stereo not drawn) | 72% (active)
CCn1c(COc2ccccc2)nnc1SCC(=O)Nc1ccc2c(c1)OCCO2 | 73% (active)
CCC1OC(C2CC2)CC2=C1C(=O)OC(C)(C)O2 (stereo not drawn) | 97%

Compound | fluorescence ratio to DMSO
CCC(=O)N1c2ccccc2NC2=C(C(=O)CCC2)C1c1ccco1 (stereo not drawn) | 101%
Cc1cccc(C)c1NC(=O)COC(=O)c1c(C)nn(-c2ccccc2)c1C | 100%
CC1(C)O[C@@H]2[C@H](O1)[C@@H](COS(=O)(=O)O)O[C@H]2n1cnc2c(=O)[nH]cnc21 | 98%
OCCC1CN(Cc2ccc(Oc3ncccn3)cc2)CCN1CCc1ccccc1 (stereo not drawn) | 101%
COc1ccc(CCNS(=O)(=O)c2ccc(F)cc2)cc1OC | 62% (active)
Cc1ccc(SCC(=O)Nc2nncs2)cc1 | 99%
N#Cc1cccc(NC(=O)C2CCCN(C(=O)c3ccc(Cl)cc3)C2)c1 (stereo not drawn) | 104%
CC1Sc2ccc(S(=O)(=O)CCC(=O)NCc3ccccc3Cl)cc2NC1=O (stereo not drawn) | 93%
N#CCCN1CCN(S(=O)(=O)c2ccc(S(=O)(=O)NC3CCCCC3)cc2)CC1 | 96%
Cc1ccc(C(=O)Nc2ccccc2-c2ccccc2)cc1S(=O)(=O)Nc1ccccc1 | 99%
Cc1ccc2nc3c(cc(C(=O)NCCc4ccccc4)c(=N)n3CC3CCCO3)c(=O)n2c1 (stereo not drawn) | 66% (active)
C=C1CCN([C@H](C(=O)NCc2cc(OC)c(OC)c(OC)c2)C(C)C)S(=O)(=O)c2ccccc21 | 97%
COC(=O)c1ccc(C2NC(=O)NC(C)=C2C(=O)N(C)C)cc1 (stereo not drawn) | 117%
CC(C(=O)Nc1ccccc1-c1ccccc1)N1CCOCC1 (stereo not drawn) | 104%
CC(C)(C)C1CCC(C(=O)NCC(c2cccs2)N2CCOCC2)CC1 (stereo not drawn) | 98%
Cc1ccccc1OC(=O)Cn1c(C(F)(F)F)nc2ccccc21 | 93%
CC1CCN(C(NC(=O)c2ccco2)C(=O)c2ccccc2)CC1 (stereo not drawn) | 99%
Cc1nn(-c2ccccc2)c2[nH]c(C(F)(F)F)cc(=O)c12 | 87%
CSC1=NN(c2ccccc2)CN(c2ccccc2)N1C | 98%
Cc1ncn2cc(-c3ccc(Cl)cc3Cl)[nH]c(=O)c12 | 96%
CCCCn1nc(C(=O)N2CCc3ccccc32)c2ccccc2c1=O | 102%
